Reference: PubChem BioAssay AID618 (Sanford-Burnham Center for Chemical Genomics, 2007)
The campaign covered roughly 87,000 compounds. About 540 (0.62%) were called active. No rule for the calls is given here. Only a selection was taken, and actives are over-represented in it overall. Entries with a potency or affinity are not part of this list.

Test: inhibitors of MT1-MMP promoter transcription, cell-based, luciferase reporter, luminescence (AID 618);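 also: actives suppress MT1-MMP promoter-driven transcription so potencies describe inhibitors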
Conditions: MT1-MMP promoter luciferase reporter cells

| Structure (SMILES) | outcome |
| --- | --- |
| CCOC(=O)c1[nH]c(C)c(C(=O)Nc2ccccc2F)c1C | inactive |
| O=C(NNC(=O)c1ccc(SCC2CCCO2)c([N+](=O)[O-])c1)c1ccc(F)cc1 (centres undefined) | inactive |
| CCCCS(=O)(=O)/C=C\C1C2C=CC(C2)C1S(=O)(=O)CCCC (centres undefined) | inactive |
| COc1ccc2nc(-c3cccc(N)c3)[nH]c2c1 | inactive |
| COc1ccccc1-c1nnc2n1N=C(c1ccc(O)c(O)c1)CS2 | inactive |
| c1ccc(-c2cn3c4c(sc3n2)CCCC4)cc1 | active |
| CC1CCN(C(=O)COc2ccccc2F)CC1 | inactive |
| Cc1ccc(S(=O)(=O)N2CCN(C(=O)N3CCOCC3)C2c2ccc(N(C)C)cc2)cc1 (centres undefined) | inactive |
| Cc1[nH]nc2c1C(c1ccc(Cl)cc1)C(C#N)=C(N)O2 (centres undefined) | inactive |
| CCN(CCCNC(=O)CN1C(=O)COc2ccccc21)c1ccccc1 | inactive |
| O=C(CNC(=O)c1ccco1)NCC(=O)OCc1cccc(Cl)c1 | inactive |
| COC(=O)C(C)Sc1ncnc2c1nnn2-c1ccc(F)cc1 (centres undefined) | inactive |
| O=C(NCCCN=C1NS(=O)(=O)c2ccccc21)c1ccco1 | inactive |
| Cc1cc(NC(=O)c2ccc3c(c2)OCCO3)no1 | active |
| Nc1ccc2c(c1)-c1ccccc1S(=O)(=O)N2 | inactive |
| CC1=C(C)/C(=N\OS(=O)(=O)c2ccccc2)C=CC1=O | inactive |
| COC(=O)[C@@]1(Cc2ccc(OC)cc2)[C@H]2c3cc(C(=O)N4CCCC4)n(CCF)c3C[C@H]2CN1C(=O)c1ccccc1 | inactive |
| CCOc1ccc(NC(=O)CCN2CCN(c3ccccc3F)CC2)cc1 | inactive |
| CC(C)CN1C(=O)c2ccc(NC(=O)c3cccs3)cc2C1=O | inactive |
| c1ccc2c(c1)CCN(c1nc3cc4c(cc3s1)OCO4)C2 | inactive |
| Cc1cc(C)nc(NC2=NC3CCCCC3N2)n1 (centres undefined) | inactive |
| CC1CN/C(=C\C(=O)c2ccc(Cl)cc2)C(=O)N1 (centres undefined) | inactive |
| O=C(O)c1ccc(C(=O)Nc2cccc(NC(=O)C3CCCO3)c2)cc1 (centres undefined) | inactive |
| COc1ccc(C(CNC(=O)c2ccc(-n3cnnn3)cc2)N2CCOCC2)cc1 (centres undefined) | inactive |

| Structure (SMILES) | outcome |
| --- | --- |
| Cc1cc2nc(-c3ccc(NC(=O)C(C)C)cc3)oc2cc1C | inactive |
| C/C(=N/NC(=O)c1cc(C(C)C)[nH]n1)c1cccs1 | inactive |
| O=C(OCn1ncc(Br)c(Br)c1=O)c1ccc(F)cc1 | active |
| Cc1ccc(-c2nc(N/N=C/c3cccnc3)c3ccccc3n2)cc1 | inactive |
| c1ccc(OCCSc2nnnn2-c2ccccc2)cc1 | inactive |
| COc1ccccc1NC(=S)NNC(=O)c1ccccc1 | inactive |
| CCCCCc1ccc(-c2ccc(=O)[nH]n2)cc1 | inactive |
| Cn1c(=N)n(CC(=O)O)c2ccccc21 | inactive |
| Cc1ccc(-c2noc(-c3ccccc3Br)n2)cc1 | inactive |
| O=C(CC1(O)C(=O)Nc2ccccc21)c1ccc(-n2cccc2)cc1 (centres undefined) | inactive |
| O=C(CN1C(=O)C2C3C=CC(C3)C2C1=O)N1CCc2ccccc2C1 (centres undefined) | inactive |
| c1ccc(-c2cn3c(n2)CCC3)cc1 | inactive |
| COC(=O)c1ccc(Oc2cc(C)nc(SC)n2)cc1 | inactive |
| O=C(NC1CCN(C(=O)N2c3ccccc3Sc3ccccc32)CC1)c1ccco1 | inactive |
| Cc1ccc(-c2nnc(-c3ccccc3)o2)cc1 | inactive |
| Cc1ccc(C)c(OCCCC(=O)O)c1 | inactive |
| COc1cccc(-n2nnnc2SCC(=O)NC2CCCC2)c1 | inactive |
| CCc1nn2cc(-c3ccccc3)nc2s1 | active |
| COC(=O)CSc1nc2ccc(C)cc2[nH]1 | inactive |
| CCCCOc1cccc(C(=O)O)c1 | inactive |
| CCOc1ccc(NC(=O)CCCc2cc(-c3ccc(OCC)cc3)on2)cc1 | inactive |
| Cc1nnc(NC(=O)CSc2nccn2-c2cccc(C)c2C)s1 | active |
| CCC(SCC(=O)OC)C(=O)Nc1nnc(C(C)C)s1 (centres undefined) | inactive |
| CCOC(=O)CNC(=O)CSc1ncnc2c1cnn2-c1ccccc1 | inactive |

| Structure (SMILES) | outcome |
| --- | --- |
| CN1CCC(NC(=O)c2cccs2)CC1 | inactive |
| Cc1ccc2nc3sc(C(=O)N4CCOCC4)c(N)c3cc2c1 | active |
| CCOC(=O)c1ccccc1NC(=O)CN(c1ccccc1C)S(C)(=O)=O | inactive |
| CCOC(=O)C1C(=O)NC(N2CCN(Cc3ccccc3)CC2)=NC1c1ccccc1 (centres undefined) | inactive |
| c1cnc(N2CC[N+]3(CCCC3)CC2)nc1 | inactive |
| CC(C)n1c(-c2ccc(N(C)C)cc2)nc2ccccc21 | inactive |
| O=C(CCCC(=O)N(CC(=O)NC1CCCC1)Cc1ccccc1)Nc1ccccn1 | inactive |
| CCOc1ccccc1N1CCN(C(=O)C2c3ccccc3Oc3ccccc32)CC1 | inactive |
| Cc1ccc2c(c1)C(N1CCCC1=O)CC(c1ccco1)N2 (centres undefined) | active |
| COc1ccc(-c2cn3c(C)c(C(=O)N4CCc5ccccc5C4)sc3n2)cc1 | inactive |
| COc1ccc(-c2cc3nc4c(c(=O)n3[nH]2)CCC4)cc1 | inactive |
| COc1ccc(CCNc2nnc(Sc3nnnn3-c3ccccc3)s2)cc1OC | active |
| O=C(Nc1nnc(-c2ccc(Cl)s2)o1)C1CCCCC1 | inactive |
| Cc1nnc(SCCn2c(N3CCN(C)CC3)nc3c2c(=O)[nH]c(=O)n3C)s1 | inactive |
| COCCn1c(N)c(S(=O)(=O)c2cccs2)c2nc3ccccc3nc21 | inactive |
| O=C(Nc1ccc(N2CCOCC2)c(Cl)c1)c1ccco1 | inactive |
| CCCCN(CCCNC(=O)C1CCN(S(=O)(=O)N2CCOCC2)CC1)Cc1ccccc1 | inactive |
| CCc1nc(OCC(=O)c2ccccc2)c(C#N)c2c1COC(C)(C)C2 | inactive |
| Cc1cnc(NC(=O)COc2ccccc2)s1 | inactive |
| CCCN=Cc1c(CCC)[nH]n(-c2nc3ccccc3s2)c1=O | inactive |
| CC(=O)NC1CC2CCCC(C1)N2C(=O)Nc1ccccc1 (centres undefined) | inactive |
| COC(=O)c1sc(S(=O)(=O)N2CCCCC2)c(C(=O)OC)c1C | inactive |
| COc1ccc(CCn2c(N3CCN(C)CC3)nc3c2c(=O)[nH]c(=O)n3C)cc1 | inactive |
| COc1cc(OC)cc(C(=O)Nc2nc3ccccc3[nH]2)c1 | inactive |

| Structure (SMILES) | outcome |
| --- | --- |
| Cc1ccc2[nH]c(-c3ccccc3)cc(=O)c2c1 | active |
| CCOC(=O)c1c(NC(=O)Cc2cccs2)sc2c1CCCC2 | inactive |
| O=C(COc1ccc2ccccc2c1)NC1CC1 | inactive |
| COc1ccc2oc(=O)c(-c3nc(C)cs3)cc2c1 | inactive |
| Cc1ccc(-c2cc(C(=O)N3CCCC3)no2)cc1 | active |
| CN=c1scc(C)n1/N=C/c1ccc2c(c1)OCO2 | active |
| CCOC(=O)C1=NN(c2ccc(Cl)cc2)C(c2ccccc2)CC1=O (centres undefined) | inactive |
| CCOc1cccc2cc(-c3cn4cc(C)ccc4n3)c(=O)oc12 | active |
| Cn1c(C(=O)NCCN2CCCCCC2)cc2c(=O)n(C)c3ccccc3c21 | inactive |
| Clc1cc(NCc2cccs2)ccc1N1CCOCC1 | inactive |
| Cn1ncc(N=Cc2ccc([N+](=O)[O-])cc2)c1C(=O)N1CCOCC1 | inactive |
| CSc1nc2nc(C(F)(F)F)cc(-c3ccccc3)n2n1 | inactive |
| CN(C)c1ccc2c(c1)OC(N)=C(C#N)C2c1cccc(F)c1 (centres undefined) | active |
| COC(=O)c1ccccc1NC(=O)NCc1ccco1 | inactive |
| COCCn1c(C)cc(C2=NNC(=Nc3ccc(OC)cc3)SC2)c1C | inactive |
| N#Cc1c(/N=C/c2cccs2)sc2c1CCC2 | inactive |
| CCN(CC)CCNC(=O)c1sc2nc(-c3ccccc3)cn2c1C | inactive |
| Cc1ccc2nc(-c3cccnc3)oc2c1 | inactive |
| O=C(NCc1ccc2c(c1)OCO2)c1c[nH]c2ccc(S(=O)(=O)N3CCOCC3)cc2c1=O | inactive |
| COC(=O)c1nn(-c2c(C)n(C)n(-c3ccccc3)c2=O)cc1O | inactive |
| O=c1cc(N2CCOCC2)[nH]c(=O)n1-c1ccc(Cl)cc1 | inactive |
| CCOC(=O)c1sc2nc(C)cc(C)c2c1N | inactive |
| c1c2c(cc3sc(N4CCCCC4)nc13)OCO2 | active |
| CC(=O)c1ccc(NS(=O)(=O)c2ccc(CC(C)C)cc2)cc1 | inactive |

| Structure (SMILES) | outcome |
| --- | --- |
| Cc1ccc(O)c(C(=O)CC(=O)c2cccc(F)c2)c1 | inactive |
| CN(C)S(=O)(=O)c1ccc(C(=O)Nc2ccc(CCC(=O)N3CCCC3)cc2)cc1 | inactive |
| O=C(N1CCN(c2ccccn2)CC1)N1c2ccccc2Sc2ccccc21 | active |
| Cc1sc2nc(SCC(=O)N3CCCC3)[nH]c(=O)c2c1C | inactive |
| O=C(NCCCn1ccnc1)c1cc2c(s1)CCCCC2 | inactive |
| CCOC(=O)CSc1nnc(CNC(=O)c2ccc(OC)cc2OC)n1-c1ccc(OC)cc1 | inactive |
| Cc1c(C(=O)OC2CCCCC2)[nH]c2c1C(=O)CC(C)(C)C2 | inactive |
| COc1ccc(S(=O)(=O)n2nc(OC(=O)C3CCCCC3)cc2N)cc1 | inactive |
| COc1cc(SC)ccc1C(=O)Nc1ccccc1 | inactive |
| Cc1ccc(C(=O)NNS(=O)(=O)c2ccccc2[N+](=O)[O-])cc1 | inactive |
| Cc1cccc(-n2ncc3c(N4CCN(c5nc(C)cc(C)n5)CC4)ncnc32)c1 | inactive |
| COc1ccc(C)cc1S(=O)(=O)N(C)CC(=O)Nc1ccc2c(c1)OCO2 | inactive |
| Cc1c(C(=O)N2CC(C)OC(C)C2)sc2nc(-c3ccccc3)cn12 (centres undefined) | inactive |
| CCC(=O)c1ccc(OCC(O)CN2CCN(C(c3ccccc3)c3ccccc3)CC2)cc1 (centres undefined) | inactive |
| FC(F)C(F)(F)C(F)(F)C(F)(F)c1cc(-c2ccccc2)n[nH]1 | inactive |
| COc1ccc(S(=O)(=O)n2nc(-c3cc(OC)c(OC)c(OC)c3)cc2N)cc1OC | inactive |
| COc1ccc(NC(=O)c2cc(=O)c3ccccc3o2)cn1 | inactive |
| COC(=O)CSc1nsc(SCC(=O)OC)n1 | inactive |
| Cc1cccc(-n2nnnc2SC(C)C(=O)NCCC2=CCCCC2)c1 (centres undefined) | inactive |
| O=C(/C=C/Nc1ccccc1)c1ccccc1 | inactive |
| CCCc1cc(C(=O)Nc2cc(OC)c(Cl)cc2OC)no1 | inactive |
| Cc1nc(-c2cccc(NC(=O)c3cccs3)c2)cs1 | inactive |
| Clc1ccc2nc(N3CCCCC3)sc2c1 | inactive |
